Measured values taken from PubChem BioAssay (Tox21).
Inconclusive results are not listed. The source made the active and inactive calls. Unless noted, calls follow the shape of the dose curve; as a rule, active = well fitted curve in the direction sought with a large enough effect in the repeat runs; inconclusive = weak or mixed curves; inactive = no such curve, though single readings can be large; an effect the other way counts as inactive or inconclusive.

Legend:
[1] = qHTS assay to identify small molecule antagonists of the retinoid-related orphan receptor gamma (ROR-gamma) signaling pathway - cell viability counter screen (AID 1159520); also: nearly all actives have a fitted effect of over 50% in size; also: potency is read from the fitted curve at half-maximal effect
Method in brief: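 Tet-on ROR gamma CHO cells were given compounds for 2 hr, then doxycycline hyclate at 1 uM final, and incubated 16 hr at 37 C. Viability was measured as ATP content by CellTiter-Glo luminescence.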

[2] = qHTS assay to identify small molecule agonists of the AP-1 signaling pathway - cell viability counter screen (AID 1159525; calls by dose curve; also: nearly all actives have a fitted effect of over 55% in size; also: potency is read from the fitted curve at half-maximal effect)
Method in brief: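 AP-1-bla ME-180 cells in Opti-MEM with 0.5% dialyzed FBS, compound exposure 5 h at 37 C in 15-point titration. Viability read in the same wells as ATP content by CellTiter-Glo luminescence, normalised to tetra-n-octylammonium bromide and DMSO controls.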

[3] = qHTS assay to identify small molecule agonists of the AP-1 signaling pathway (AID 1159526; calls by dose curve; also: % is scaled to controls: 0 for no effect and ±100 for the full control effect)
[4] = molecular target: Retinoic acid receptor RXR-alpha (Homo sapiens) (UniProt P19793); experiment: qHTS assay to identify small molecule agonists of the RXR signaling pathway (AID 1159527; calls by dose curve; also: nearly all actives have a fitted effect of over 35% in size; also: potency is read from the fitted curve at half-maximal effect)
Method in brief: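 GeneBLAzer RXR-alpha-UAS-bla HEK 293T cells in 2% charcoal-stripped FBS medium were exposed to compounds for 16 hr at 37 C in agonist mode. Beta-lactamase reporter read as 460/530 nm FRET ratio after 2 hr substrate loading.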

[5] = qHTS assay to identify small molecule agonists of the RXR signaling pathway - cell viability counter screen (AID 1159529); also: nearly all actives have a fitted effect of over 50% in size; also: potency is read from the fitted curve at half-maximal effect
Method in brief: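 RXR-alpha-UAS-bla HEK 293T cells in medium with 2% charcoal-stripped FBS were pre-incubated 5 hr, then compound-treated 16 hr at 37 C. Viability was read by CellTiter-Glo luminescence in the same wells as the beta-lactamase assay, with tetraoctyl ammonium bromide as positive control.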

[6] = qHTS assay to identify small molecule antagonists of the retinoid acid receptor (RAR) signaling pathway - cell viability counter screen (AID 1159551); also: nearly all actives have a fitted effect of over 35% in size; also: potency is read from the fitted curve at half-maximal effect
Method in brief: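 C3RL4 cells were seeded overnight at 37 C, then treated with compounds plus 1 uM (final) retinol for 6 h at 37 C. Viability was read as ATP by CellTiter-Glo luminescence after 30 min at room temperature.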

[7] = qHTS assay to identify small molecule antagonists of the retinoic acid receptor (RAR) signaling pathway (AID 1159552; also: nearly all actives have a fitted effect of over 50% in size; also: potency is read from the fitted curve at half-maximal effect)
Method in brief: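 Retinol signaling pathway inhibitors screened in C3RL4 RARE-luciferase reporter cells seeded overnight at 37 C, then compounds added with 1 uM (final) retinol as pathway substrate. After 6 hr at 37 C, luciferase luminescence read after 30 min at room temperature.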

[8] = molecular target: Nuclear receptor ROR-gamma (Homo sapiens) (UniProt P51449); experiment: qHTS assay to identify small molecule antagonists of the retinoid-related orphan receptor gamma (ROR-gamma) signaling pathway (AID 1159521; also: potency is read from the fitted curve at half-maximal effect; nearly all actives have a fitted effect of over 50% in size)
Method in brief: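 Tet-on ROR-gamma CHO cells with ROR response element-luciferase reporter; compounds added 2 hr before 1 uM doxycycline induction, then 16 hr at 37 C. Antagonism scored as decreased ONE-Glo luminescence.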

[9] = molecular target: Peroxisome proliferator-activated receptor delta (Homo sapiens) (UniProt Q03181); experiment: qHTS assay to identify small molecule antagonists of the peroxisome proliferator-activated receptor delta (PPARd) signaling pathway (AID 743215; active = well fitted inhibition curve with a large enough effect in the signal ratio in the repeat runs, not every such curve was filed as active; the % refers to the signal ratio;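 also: cells stimulated with agonist L165041 at 300 nM final during compound exposure; series mostly up to about 62 µM; % is scaled to controls: 0 for no effect and ±100 for the full control effect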)
Method in brief: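 PPARd UAS-bla HEK293H cells were pre-incubated 5 h at 37 C, then given test compounds in DMSO plus agonist L165041 (300 nM final). After 17 h at 37 C, beta-lactamase FRET substrate was added; fluorescence read after 2 h at room temperature.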

[10] = molecular target: Bile acid receptor (Homo sapiens) (UniProt Q96RI1); experiment: qHTS assay to identify small molecule agonists of the farnesoid-X-receptor (FXR) signaling pathway (AID 743220; active = well fitted activation curve with a large enough effect in the signal ratio in the repeat runs, not every such curve was filed as active; the % refers to the signal ratio; also: % is scaled to controls: 0 for no effect and ±100 for the full control effect)
Method in brief: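 Beta-lactamase reporter under UAS control in GeneBLAzer FXR HEK 293T cells (5000/well) measured with LiveBLAzer FRET substrate after 2 h at room temperature. Compound exposure lasted 16 h at 37C.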

[11] = qHTS assay to identify small molecule antagonists of the farnesoid-X-receptor (FXR) signaling pathway - cell viability counter screen (AID 743221; active = well fitted cell-killing curve with a large enough effect in the repeat runs, not every such curve was filed as active; also: nearly all actives have a fitted effect of over 50% in size; also: potency is read from the fitted curve at half-maximal effect)
Method in brief: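 GeneBLAzer FXR-UAS-bla HEK 293T cells, compound plus chenodeoxycholic acid (50 uM final), 16 h at 37 C. CellTiter-Glo added to the same wells after the beta-lactamase read; luminescence read after 30 min at room temperature as viability.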

[12] = qHTS assay to identify small molecule agonists of the vitamin D receptor (VDR) signaling pathway - cell viability counter screen (AID 743224)
Method in brief: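 VDR-bla cells were preincubated 4 h at 37C/5% CO2, then exposed to compounds for 16 h. After the 2 h room-temperature bla FRET read, CellTiter-Glo was added to the same wells and luminescence read after 30 min.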

[13] = molecular target: Bile acid receptor (Homo sapiens) (UniProt Q96RI1); experiment: qHTS assay to identify small molecule antagonists of the farnesoid-X-receptor (FXR) signaling pathway (AID 743217; active = well fitted inhibition curve with a large enough effect in the signal ratio in the repeat runs, not every such curve was filed as active; the % refers to the signal ratio; also: % is scaled to controls: 0 for no effect and ±100 for the full control effect)
Method in brief: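 FXR-UAS-bla HEK 293T cells pre-incubated 5 h at 37 °C, then exposed to compounds with chenodeoxycholic acid (50 uM final) for 16 h at 37 °C. Beta-lactamase reporter read by LiveBLAzer B/G FRET substrate fluorescence after 2 h at room temperature.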

[14] = qHTS assay to identify small molecule agonists of the farnesoid-X-receptor (FXR) signaling pathway - cell viability counter screen (AID 743218); also: nearly all actives have a fitted effect of over 45% in size; also: potency is read from the fitted curve at half-maximal effect
Method in brief: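 FXR-UAS-bla HEK 293T cells, plated 5 h at 37 C, were exposed to compounds for 16 h at 37 C. CellTiter-Glo was then added to the same wells as the bla readout; luminescence read after 30 min at room temperature.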

[15] = qHTS assay to identify small molecule antagonists of the vitamin D receptor (VDR) signaling pathway - cell viability counter screen (AID 743225)
Method in brief: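 VDR-UAS-bla HEK 293T cells were plated and incubated 4 h at 37C, then dosed with compound plus 3 nM (final) 1-alpha,25-dihydroxyvitamin D3 for 16 h. After the 2 h beta-lactamase read, viability in the same wells was read as CellTiter-Glo luminescence after 30 min at room temperature.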

[16] = qHTS assay to identify small molecule antagonists of the peroxisome proliferator-activated receptor delta (PPARd) signaling pathway - cell viability counter screen (AID 743213); also: nearly all actives have a fitted effect of over 50% in size; also: potency is read from the fitted curve at half-maximal effect
Method in brief: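 HEK293H PPARd UAS-bla cells, 5 h pre-incubation, compound + L165041 300 nM final, 17 h 37 C; B/G FRET substrate 2 h RT; then CellTiter-Glo 30 min RT, luminescence.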

[17] = molecular target: Vitamin D3 receptor (Homo sapiens) (UniProt P11473); experiment: qHTS assay to identify small molecule agonists of the vitamin D receptor (VDR) signaling pathway (AID 743222; calls by dose curve; also: % is scaled to controls: 0 for no effect and ±100 for the full control effect)
Method in brief: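 VDR-bla cells were plated 4 h at 37C/5% CO2, then exposed to compounds in DMSO for 16 h. After LiveBLAzer B/G FRET substrate addition and 2 h at room temperature, beta-lactamase reporter fluorescence was read.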

[18] = molecular target: Vitamin D3 receptor (Homo sapiens) (UniProt P11473); experiment: qHTS assay to identify small molecule antagonists of the vitamin D receptor (VDR) signaling pathway (AID 743223; active = well fitted inhibition curve with a large enough effect in the signal ratio in the repeat runs, not every such curve was filed as active; the % refers to the signal ratio; also: % is scaled to controls: 0 for no effect and ±100 for the full control effect)
Method in brief: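 VDR-bla cells were treated with compound plus 3 nM final 1alpha,25-dihydroxyvitamin D3 for 16 h at 37C. Beta-lactamase reporter read by B/G FRET substrate fluorescence after 2 h at room temperature. qHTS format.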

[19] = qHTS assay to identify small molecule agonists of the retinoic acid receptor (RAR) signaling pathway (AID 1159553); also: % is scaled to controls: 0 for no effect and ±100 for the full control effect
Method in brief: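 C3RL4 cells carrying a RARE luciferase reporter were plated overnight at 37 C, then exposed to compounds in DMSO for 6 hr at 37 C and 5% CO2. Luminescence was read 30 min after luciferase reagent addition at room temperature.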

[20] = qHTS assay to identify small molecule antagonists of the estrogen related receptor (ERR) signaling pathway - cell viability counter screen (AID 1224818)
Method in brief: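 ERR reporter cells plated 6 h at 37 C/5% CO2, then compounds in DMSO pin-transferred and incubated 17.5 h at 37 C. Viability read as CellTiter-Fluor fluorescence after 30 min at 37 C.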

Bile acid receptor (Homo sapiens), sequence (Q96RI1 whole entry, looked up): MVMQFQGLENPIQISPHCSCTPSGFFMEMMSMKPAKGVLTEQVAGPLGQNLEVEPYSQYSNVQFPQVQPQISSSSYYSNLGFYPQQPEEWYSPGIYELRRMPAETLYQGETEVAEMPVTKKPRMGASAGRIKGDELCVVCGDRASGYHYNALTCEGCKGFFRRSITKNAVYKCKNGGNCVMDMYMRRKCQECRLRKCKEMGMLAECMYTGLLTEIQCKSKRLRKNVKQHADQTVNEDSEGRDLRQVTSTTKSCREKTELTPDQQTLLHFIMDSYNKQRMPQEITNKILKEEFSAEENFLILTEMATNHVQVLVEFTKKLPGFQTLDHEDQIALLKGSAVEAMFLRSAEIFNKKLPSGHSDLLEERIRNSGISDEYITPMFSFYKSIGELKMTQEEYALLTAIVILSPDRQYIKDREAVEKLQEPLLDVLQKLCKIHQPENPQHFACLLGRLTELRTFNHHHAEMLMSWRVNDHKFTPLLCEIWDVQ
Retinoic acid receptor RXR-alpha (Homo sapiens), sequence (P19793 whole entry, looked up): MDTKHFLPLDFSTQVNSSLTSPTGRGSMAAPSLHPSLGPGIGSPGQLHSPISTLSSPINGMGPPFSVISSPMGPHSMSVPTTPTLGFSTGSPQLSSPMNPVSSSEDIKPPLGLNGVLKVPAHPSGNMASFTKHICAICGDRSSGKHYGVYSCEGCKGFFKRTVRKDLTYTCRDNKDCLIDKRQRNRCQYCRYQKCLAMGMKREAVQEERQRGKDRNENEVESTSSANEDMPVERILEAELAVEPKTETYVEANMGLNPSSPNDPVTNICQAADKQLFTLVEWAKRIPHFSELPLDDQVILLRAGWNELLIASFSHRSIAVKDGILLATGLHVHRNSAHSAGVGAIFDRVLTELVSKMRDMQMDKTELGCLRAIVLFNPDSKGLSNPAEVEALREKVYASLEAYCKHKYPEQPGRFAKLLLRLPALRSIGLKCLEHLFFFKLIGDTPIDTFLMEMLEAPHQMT
Vitamin D3 receptor (Homo sapiens), sequence (P11473 whole entry, looked up): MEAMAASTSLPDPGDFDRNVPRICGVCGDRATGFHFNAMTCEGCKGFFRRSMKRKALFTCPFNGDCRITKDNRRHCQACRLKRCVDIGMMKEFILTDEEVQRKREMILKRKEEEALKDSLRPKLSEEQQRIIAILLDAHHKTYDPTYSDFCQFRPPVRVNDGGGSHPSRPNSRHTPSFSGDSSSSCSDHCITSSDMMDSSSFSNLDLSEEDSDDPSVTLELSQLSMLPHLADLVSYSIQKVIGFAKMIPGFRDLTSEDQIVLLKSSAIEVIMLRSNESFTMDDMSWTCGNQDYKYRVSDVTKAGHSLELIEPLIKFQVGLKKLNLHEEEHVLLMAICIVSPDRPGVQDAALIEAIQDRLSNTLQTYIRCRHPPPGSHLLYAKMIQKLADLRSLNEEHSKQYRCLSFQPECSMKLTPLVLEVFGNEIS
Peroxisome proliferator-activated receptor delta (Homo sapiens), sequence (Q03181 whole entry, looked up): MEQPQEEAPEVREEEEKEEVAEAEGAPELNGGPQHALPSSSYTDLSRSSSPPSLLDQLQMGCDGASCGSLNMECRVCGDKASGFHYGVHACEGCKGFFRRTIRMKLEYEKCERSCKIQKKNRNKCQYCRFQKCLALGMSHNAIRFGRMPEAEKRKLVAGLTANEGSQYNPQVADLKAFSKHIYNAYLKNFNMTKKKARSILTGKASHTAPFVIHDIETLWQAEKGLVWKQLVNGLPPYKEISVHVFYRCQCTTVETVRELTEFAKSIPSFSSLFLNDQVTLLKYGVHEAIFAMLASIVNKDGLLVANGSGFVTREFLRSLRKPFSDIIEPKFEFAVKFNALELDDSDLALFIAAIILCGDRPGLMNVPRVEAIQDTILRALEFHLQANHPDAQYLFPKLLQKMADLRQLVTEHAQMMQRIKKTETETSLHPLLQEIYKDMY

Cc1ccc(C2OC[C@@H]3OC(c4ccc(C)cc4)O[C@H]([C@H](O)CO)[C@@H]3O2)cc1 (stereo not given in full)
inactive: Potency [1] | Potency [2] | Potency [3] | Potency [4] | Potency [5] | Potency [6] | Potency [7]

CC(c1cc(C(C)(C)C)cc(C(C)(C)C)c1O)c1cc(C(C)(C)C)cc(C(C)(C)C)c1O
active: Potency [8] 19.3 µM | Potency [4] 3.47 µM
inactive: Potency [2] | Potency [3] | Potency [6]

CN(C/C=C/c1ccccc1)Cc1cccc2ccccc12
inactive: Potency [9] | outcome [10] | Potency [11] | Potency [1]
active: Potency [12] 26.6 µM | Potency [5] 13.4 µM | Potency [6] 26.6 µM

Nc1ccc(Oc2cccc(Oc3ccc(N)cc3)c2)cc1
active: Potency [7] 24.3 µM
inactive: Potency [1] | Potency [2] | Potency [3] | Potency [5]

CCNc1nc(NC(C)(C)C)nc(OC)n1
inactive: Potency [1] | Potency [2] | Potency [3] | Potency [4] | Potency [5] | Potency [7]

CC(C)c1ccc2sc3ccccc3c(=O)c2c1
inactive: Potency [13] | Potency [14] | Potency [11] | Potency [15] | Potency [1] | Potency [2] | Potency [3]

CC(C)C(=O)C(C)C
inactive: Potency [1] | Potency [2] | Potency [3] | Potency [5] | Potency [6] | Potency [7]

c1ccc(-c2ccccc2-c2ccccc2)cc1
active: Potency [5] 43.6 µM
inactive: Potency [1] | Potency [2] | Potency [6] | Potency [7]

CCCCCCCCc1ccc(Nc2ccc(CCCCCCCC)cc2)cc1
inactive: Potency [1] | Potency [2] | Potency [3] | Potency [4] | Potency [5] | Potency [6] | Potency [7]

COc1cc(C(C)C)ccc1C
inactive: activity, negative = cytotoxicity [1] -0.985% [at 19 µM] | viability change, negative = cytotoxic [2] 8.58% [at 15.8 µM] | activation [4] -1.52% [at 15.8 µM] | activity change, negative = cytotoxicity [5] 10.4% [at 15.8 µM] | activity change, negative = cytotoxicity [6] -0.431% [at 19 µM] | activity, negative = inhibition [7] 191% [at 19 µM]

COC(=O)c1ccc([N+](=O)[O-])cc1
inactive: Potency [1] | Potency [2] | Potency [3] | Potency [4] | Potency [5] | Potency [6] | Potency [7]

CN1CCN(CCCN2c3ccccc3Sc3ccc(Cl)cc32)CC1
inactive: outcome [17] | Potency [1] | Potency [2] | Potency [6]
active: Potency [16] 26.6 µM | Potency [14] 26.6 µM | Potency [11] 23.7 µM | Potency [5] 9.52 µM | Potency [7] 26.6 µM

Clc1nc(C(Cl)(Cl)Cl)c(Cl)c(Cl)c1Cl
inactive: Potency [16] | Potency [9] | Potency [14] | outcome [10] | Potency [15] | Potency [2]
active: Potency [12] 49 µM | Potency [1] 30.6 µM | Potency [5] 43.6 µM

C1CCSC1
inactive: Potency [1] | Potency [2] | Potency [3] | Potency [4] | Potency [5] | Potency [7]

c1ccc(C[P+](c2ccccc2)(c2ccccc2)c2ccccc2)cc1
active: Potency [8] 24.3 µM
inactive: Potency [2] | Potency [3] | Potency [6]

C=CCc1cc(S(=O)(=O)c2ccc(O)c(CC=C)c2)ccc1O
inactive: Potency [11] | Potency [18] | Potency [15] | Potency [1] | Potency [2] | Potency [5] | Potency [6] | Potency [19]
active: Potency [7] 54.5 µM

CC/C(=C(/c1ccc(O)cc1)c1ccc(OCCN(C)C)cc1)c1ccccc1
active: Potency [1] 40.3 µM | Potency [2] 36.2 µM | Potency [5] 14.4 µM | Potency [6] 35.9 µM | Potency [7] 18 µM

O[Si](c1ccccc1)(c1ccccc1)c1ccccc1
active: Potency [8] 24.3 µM
inactive: Potency [2] | Potency [3] | Potency [5] | Potency [6]

CCSCC
inactive: Potency [13] | Potency [14] | Potency [11] | Potency [15] | Potency [1] | Potency [2] | Potency [3] | Potency [5] | Potency [6]

O=C(Cl)c1ccc(Cl)cc1Cl
active: Potency [1] 61.1 µM
inactive: Potency [2] | Potency [3] | Potency [4] | Potency [5] | Potency [7]

CCOC(=O)[C@H](O)[C@@H](O)C(=O)OCC
inactive: Potency [1] | Potency [2] | Potency [3] | Potency [4] | Potency [5] | Potency [6] | Potency [7]

CCc1cccc(C)c1N(C(=O)CS(=O)(=O)O)C(C)COC (stereo not given)
inactive: Potency [1] | Potency [2] | Potency [4] | Potency [5] | Potency [7]

Cn1c(=O)[nH]c2ncn(C)c2c1=O
inactive: Potency [1] | Potency [2] | Potency [3] | Potency [4] | Potency [5] | Potency [6] | Potency [7] | Potency [20]

Oc1ccc2c(c1)CCC2
inactive: Potency [1] | Potency [2] | Potency [3] | Potency [4] | Potency [5] | Potency [6] | Potency [7]

CCC1(C)C(=O)N(Cl)C(=O)N1Cl (stereo not given)
inactive: Potency [1] | Potency [2] | Potency [3] | Potency [4] | Potency [5] | Potency [6] | Potency [7]

CCc1cccc(CC)c1
inactive: Potency [1] | Potency [2] | Potency [3] | Potency [4] | Potency [5] | Potency [6] | Potency [7]

O=C(CCCCCCCCc1cccnc1)N1CCC(C=C(c2ccccc2)c2ccccc2)CC1
active: Potency [14] 24.5 µM | Potency [1] 68.6 µM
inactive: Potency [11] | Potency [18] | Potency [15] | Potency [2] | Potency [6] | Potency [7] | Potency [19]
